Data published in the supplement of paper PMC8728848.
The sample as a whole holds a higher share of the strongest signals than the screen did.

Legend:
Assay in all cases: glycan array binding signal (z-score within array); higher = stronger binding
Settings in all cases: glycan notation: IUPAC condensed, linker removed
[1] = biological target: Fuc(a1-2)Gal(b1-3)[Fuc(a1-4)]GlcNAc(b1-2)Man(a1-3)[Fuc(a1-2)Gal(b1-3)[Fuc(a1-4)]GlcNAc(b1-2)Man(a1-6)]Man(b1-4)GlcNAc(b1-4)GlcNAc
Summary of the method: (§1)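 Glycan array data were curated from 3228 arrays in the Consortium for Functional Glycomics database and kept only where the protein sequence was available. Glycan names were converted to IUPAC-condensed notation, and columns mapping to the same glycan were averaged. The binding signal is a within-array Z-score, averaged across arrays of the same protein sequence at different concentrations or buffers and across linkers. Negative Z-scores can be read as non-binding.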

[2] = biological target: Fuc(a1-2)[GalNAc(a1-3)]Gal(b1-4)GlcNAc
Summary of the method: as §1

[3] = biological target: Fuc(a1-2)[GalNAc(a1-3)]Gal(b1-4)GlcNAc(b1-2)Man(a1-3)[GalNAc(a1-3)[Fuc(a1-2)]Gal(b1-4)GlcNAc(b1-2)Man(a1-6)]Man(b1-4)GlcNAc(b1-4)GlcNAc
Summary of the method: as §1

[4] = biological target: Fuc(a1-3)[Gal(b1-4)]GlcNAc
Summary of the method: as §1

[5] = biological target: Fuc(a1-3)[Gal(b1-4)]GlcNAc(b1-2)Man(a1-3)[Fuc(a1-3)[Gal(b1-4)]GlcNAc(b1-2)Man(a1-6)]Man(b1-4)GlcNAc(b1-4)GlcNAc
Summary of the method: as §1

[6] = biological target: Fuc(a1-3)[Gal3S(b1-4)]GlcNAc
Summary of the method: as §1

[7] = biological target: Fuc(a1-3)[GalNAc(b1-4)]GlcNAc
Summary of the method: as §1

[8] = biological target: Gal(a1-3)Gal(b1-4)[Fuc(a1-3)]GlcNAc(b1-2)Man(a1-3)[Gal(a1-3)Gal(b1-4)[Fuc(a1-3)]GlcNAc(b1-2)Man(a1-6)]Man(b1-4)GlcNAc(b1-4)GlcNAc
Summary of the method: as §1

[9] = biological target: Gal(b1-3)GalNAc(b1-4)Gal(b1-4)Glc
Summary of the method: as §1

[10] = biological target: Gal(b1-3)GlcNAc(b1-2)Man(a1-3)[Gal(b1-3)GlcNAc(b1-2)Man(a1-6)]Man(b1-4)GlcNAc(b1-4)[Fuc(a1-6)]GlcNAc
Summary of the method: as §1

[11] = biological target: Gal(b1-3)[Fuc(a1-4)]GlcNAc(b1-2)Man(a1-3)[Gal(b1-3)[Fuc(a1-4)]GlcNAc(b1-2)Man(a1-6)]Man(b1-4)GlcNAc(b1-4)[Fuc(a1-6)]GlcNAc
Summary of the method: as §1

[12] = biological target: Gal(b1-4)GlcNAc(b1-2)[Gal(b1-4)GlcNAc(b1-4)]Man(a1-3)[Gal(b1-4)GlcNAc(b1-2)Man(a1-6)]Man(b1-4)GlcNAc(b1-4)GlcNAc
Summary of the method: as §1

Gal3S(b1-4)GlcNAc6S = biological target: Gal3S(b1-4)GlcNAc6S
Summary of the method: as §1

Gal4S(b1-4)GlcNAc = biological target: Gal4S(b1-4)GlcNAc
Summary of the method: as §1

[13] = biological target: GlcNAc(b1-2)Man(a1-3)[GlcNAc(b1-2)Man(a1-6)]Man(b1-4)GlcNAc(b1-4)GlcNAc
Summary of the method: as §1

[14] = biological target: GlcNAc(b1-4)GlcNAc(b1-4)GlcNAc(b1-4)GlcNAc(b1-4)GlcNAc
Summary of the method: as §1

Kdn(a2-3)Gal(b1-3)GlcNAc = biological target: Kdn(a2-3)Gal(b1-3)GlcNAc
Summary of the method: as §1

[15] = biological target: Neu5Ac(a2-3)Gal(b1-3)GalNAc(b1-3)Gal(a1-4)Gal(b1-4)Glc
Summary of the method: as §1

[16] = biological target: Neu5Ac(a2-3)Gal(b1-4)GlcNAc(b1-6)[Neu5Ac(a2-3)Gal(b1-3)]GalNAc
Summary of the method: as §1

[17] = biological target: Neu5Ac(a2-3)Gal(b1-4)[Fuc(a1-3)]GlcNAc(b1-3)Gal
Summary of the method: as §1

[18] = biological target: Neu5Ac(a2-3)Gal(b1-4)[Fuc(a1-3)]GlcNAc(b1-3)Gal(b1-4)GlcNAc
Summary of the method: as §1

[19] = biological target: Neu5Ac(a2-3)Gal(b1-4)[Fuc(a1-3)]GlcNAc6S
Summary of the method: as §1

[20] = biological target: Neu5Ac(a2-3)Gal6S(b1-4)GlcNAc
Summary of the method: as §1

[21] = biological target: Neu5Ac(a2-6)Gal(b1-4)GlcNAc6S
Summary of the method: as §1

[22] = biological target: Neu5Ac(a2-8)Neu5Ac(a2-3)Gal(b1-4)Glc
Summary of the method: as §1

[23] = biological target: Neu5Ac(a2-8)Neu5Ac(a2-8)Neu5Ac(a2-8)Neu5Ac(a2-3)[GalNAc(b1-4)]Gal(b1-4)Glc
Summary of the method: as §1

[24] = biological target: Neu5Ac9Ac(a2-3)Gal(b1-3)GlcNAc
Summary of the method: as §1

[25] = biological target: Neu5Gc(a2-3)Gal(b1-3)GlcNAc
Summary of the method: as §1

Fuc(a1-3)GlcNAc = biological target: Fuc(a1-3)GlcNAc
Summary of the method: as §1

[26] = biological target: Fuc(a1-3)[Gal(b1-4)]GlcNAc(b1-4)Gal(b1-4)[Fuc(a1-3)]GlcNAc
Summary of the method: as §1

[27] = biological target: Gal(a1-3)[Gal(a1-4)]Gal(b1-4)GlcNAc
Summary of the method: as §1

Gal(b1-2)Gal = biological target: Gal(b1-2)Gal
Summary of the method: as §1

[28] = biological target: Gal(b1-3)GlcNAc(b1-3)Gal(b1-4)Glc
Summary of the method: as §1

[29] = biological target: Gal(b1-3)[Neu5Ac(a2-6)]GalNAc
Summary of the method: as §1

[30] = biological target: Gal(b1-4)GalNAc(b1-3)[Fuc(a1-2)]Gal(b1-4)GlcNAc
Summary of the method: as §1

Gal3S(b1-3)GlcNAc = biological target: Gal3S(b1-3)GlcNAc
Summary of the method: as §1

[31] = biological target: GlcNAc(a1-4)Gal(b1-3)GlcNAc
Summary of the method: as §1

[32] = biological target: GlcNAc(a1-4)Gal(b1-4)GlcNAc(b1-3)Gal(b1-4)GlcNAc(b1-3)Gal(b1-4)GlcNAc
Summary of the method: as §1

[33] = biological target: GlcNAc(a1-4)Gal(b1-4)GlcNAc(b1-3)Gal(b1-4)[Fuc(a1-3)]GlcNAc(b1-3)Gal(b1-4)[Fuc(a1-3)]GlcNAc
Summary of the method: as §1

[34] = biological target: GlcNAc(a1-6)Gal(b1-4)GlcNAc
Summary of the method: as §1

[35] = biological target: GlcNAc(b1-3)[GlcNAc(b1-6)]Gal(b1-4)GlcNAc
Summary of the method: as §1

[36] = biological target: Man(a1-2)Man(a1-2)Man(a1-3)Man
Summary of the method: as §1

[37] = biological target: Man(a1-2)Man(a1-3)[Man(a1-2)Man(a1-6)]Man
Summary of the method: as §1

[38] = biological target: Man(a1-2)Man(a1-3)[Man(a1-2)Man(a1-6)]Man(a1-6)[Man(a1-2)Man(a1-2)Man(a1-3)]Man
Summary of the method: as §1

[39] = biological target: Man(a1-2)Man(a1-3)[Man(a1-2)Man(a1-6)]Man(a1-6)[Man(a1-2)Man(a1-2)Man(a1-3)]Man(b1-4)GlcNAc(b1-4)GlcNAc
Summary of the method: as §1

[40] = biological target: Man(a1-3)[Man(a1-6)]Man(a1-6)[Man(a1-2)Man(a1-3)]Man(b1-4)GlcNAc(b1-4)GlcNAc
Summary of the method: as §1

[41] = biological target: Man(a1-3)[Man(a1-6)]Man(a1-6)[Man(a1-3)]Man(b1-4)GlcNAc(b1-4)GlcNAc
Summary of the method: as §1

[42] = biological target: Neu5Ac(a2-3)Gal(b1-4)GlcNAc
Summary of the method: as §1

[43] = biological target: Neu5Ac(a2-3)Gal(b1-4)GlcNAc6S
Summary of the method: as §1

[44] = biological target: Neu5Ac(a2-3)Gal(b1-4)[Fuc(a1-3)]GlcNAc
Summary of the method: as §1

[45] = biological target: Neu5Ac(a2-3)Gal(b1-4)[Fuc(a1-3)]GlcNAc(b1-6)[Gal(b1-3)]GalNAc
Summary of the method: as §1

[46] = biological target: Neu5Ac(a2-3)[GalNAc(b1-4)]Gal(b1-4)GlcNAc
Summary of the method: as §1

[47] = biological target: Neu5Ac(a2-6)Gal(b1-4)GlcNAc(b1-2)Man(a1-3)[GlcNAc(b1-2)Man(b1-4)GlcNAc(b1-2)Man(a1-6)]Man(b1-4)GlcNAc(b1-4)GlcNAc
Summary of the method: as §1

[48] = biological target: Neu5Ac(b2-6)Gal(b1-4)GlcNAc
Summary of the method: as §1

Neu5Gc(a2-3)Gal(b1-4)Glc = biological target: Neu5Gc(a2-3)Gal(b1-4)Glc
Summary of the method: as §1

B1: CCL2 (Coprinopsis cinerea), B3GA02 (protein)
chain: MDSPAVTLSAGNYIIYNRVLSPRGEKLALTYPGRQRTPVTVSPLDGSSEQAWILRSYDSNSNTWTISPVGSPNSQIGWGAGNVPVVLPPNNYVWTLTLTSGGYNIQDGKRTVSWSLNNATAGEEVSIGADATFSGRWVIEKV
glycan array binding signal (z-score) [1]: -0.067 | glycan array binding signal (z-score) [2]: -0.286 | glycan array binding signal (z-score) [3]: -0.269 | glycan array binding signal (z-score) [4]: 0.752 | glycan array binding signal (z-score) [5]: 3.53 | glycan array binding signal (z-score) [6]: -0.279 | glycan array binding signal (z-score) [7]: 4.84 | glycan array binding signal (z-score) [8]: 4.37 | glycan array binding signal (z-score) [9]: -0.293 | glycan array binding signal (z-score) [10]: -0.283 | glycan array binding signal (z-score) [11]: -0.19 | glycan array binding signal (z-score) [12]: -0.268 | glycan array binding signal (z-score) (Gal3S(b1-4)GlcNAc6S): -0.276 | glycan array binding signal (z-score) (Gal4S(b1-4)GlcNAc): -0.26 | glycan array binding signal (z-score) [13]: -0.257 | glycan array binding signal (z-score) [14]: -0.255 | glycan array binding signal (z-score) (Kdn(a2-3)Gal(b1-3)GlcNAc): -0.257 | glycan array binding signal (z-score) [15]: -0.278 | glycan array binding signal (z-score) [16]: -0.27 | glycan array binding signal (z-score) [17]: 5.39 | glycan array binding signal (z-score) [18]: 4.93 | glycan array binding signal (z-score) [19]: 4.45 | glycan array binding signal (z-score) [20]: 4.88 | glycan array binding signal (z-score) [21]: -0.205 | glycan array binding signal (z-score) [22]: -0.275 | glycan array binding signal (z-score) [23]: -0.286 | glycan array binding signal (z-score) [24]: -0.294 | glycan array binding signal (z-score) [25]: -0.282

B2: DC-SIGN (Canis lupus), XP_853402 (protein)
chain: AGLCRPCPWKWELFQESCYFFSQTQNTWKESISACQNLRAQLVIINSTEEQKFLKSWNTRNNQRTWIGLSDHHNEGSWKWVDNTPLQLSFWKEGEPNNHGDEDCVELYSDGWNDNRCSTENFWICKKPSSPCPGPGLNDIFEAQKIEWHE
glycan array binding signal (z-score) [1]: 0.148 | glycan array binding signal (z-score) [2]: -0.137 | glycan array binding signal (z-score) (Fuc(a1-3)GlcNAc): 0.009 | glycan array binding signal (z-score) [5]: -0.157 | glycan array binding signal (z-score) [26]: 0.044 | glycan array binding signal (z-score) [27]: -0.15 | glycan array binding signal (z-score) (Gal(b1-2)Gal): -0.033 | glycan array binding signal (z-score) [28]: -0.172 | glycan array binding signal (z-score) [11]: 5.73 | glycan array binding signal (z-score) [29]: -0.216 | glycan array binding signal (z-score) [30]: -0.176 | glycan array binding signal (z-score) (Gal3S(b1-3)GlcNAc): -0.026 | glycan array binding signal (z-score) [31]: 0.018 | glycan array binding signal (z-score) [32]: -0.272 | glycan array binding signal (z-score) [33]: 1.73 | glycan array binding signal (z-score) [34]: -0.105 | glycan array binding signal (z-score) [35]: -0.336 | glycan array binding signal (z-score) [14]: -0.267 | glycan array binding signal (z-score) [36]: 7.92 | glycan array binding signal (z-score) [37]: 3.37 | glycan array binding signal (z-score) [38]: 7.69 | glycan array binding signal (z-score) [39]: 4.83 | glycan array binding signal (z-score) [40]: 11.8 | glycan array binding signal (z-score) [41]: 0.127 | glycan array binding signal (z-score) [42]: -0.217 | glycan array binding signal (z-score) [43]: -0.127 | glycan array binding signal (z-score) [44]: -0.257 | glycan array binding signal (z-score) [45]: -0.407 | glycan array binding signal (z-score) [46]: -0.085 | glycan array binding signal (z-score) [47]: -0.249 | glycan array binding signal (z-score) [21]: -0.341 | glycan array binding signal (z-score) [48]: -0.361 | glycan array binding signal (z-score) (Neu5Gc(a2-3)Gal(b1-4)Glc): -0.065
